Assay outcomes from PubChem.
The full list was thinned out, with hits kept by preference.
STK33 kin inh = STK33 kinase inhibitors, primary screen, biochemical, luminescence, ADP-Glo, MBP substrate | inhibition, % at 12.5 µM | actives 0.44% (n = 27,000); in the data active = inhibition above about 20%; inconclusive = no clear call, values can overlap the other calls
Target sequence (Q9BYT3 whole entry, looked up): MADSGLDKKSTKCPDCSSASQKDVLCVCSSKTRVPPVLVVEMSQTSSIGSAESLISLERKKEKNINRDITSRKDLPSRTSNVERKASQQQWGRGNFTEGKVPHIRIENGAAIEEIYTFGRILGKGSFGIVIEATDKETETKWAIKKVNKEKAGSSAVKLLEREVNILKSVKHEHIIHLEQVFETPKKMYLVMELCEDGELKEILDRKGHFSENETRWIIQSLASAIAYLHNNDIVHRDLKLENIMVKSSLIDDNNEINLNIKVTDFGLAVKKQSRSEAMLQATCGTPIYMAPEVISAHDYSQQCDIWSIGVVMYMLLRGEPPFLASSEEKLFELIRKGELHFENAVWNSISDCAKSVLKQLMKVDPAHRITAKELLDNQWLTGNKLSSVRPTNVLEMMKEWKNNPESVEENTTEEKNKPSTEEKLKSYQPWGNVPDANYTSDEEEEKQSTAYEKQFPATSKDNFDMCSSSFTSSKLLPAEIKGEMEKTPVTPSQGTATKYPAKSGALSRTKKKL
NOMO-1 viab = NOMO-1 AML cell viability reduction, primary screen, STK33 inhibitor project, CellTiter-Glo luminescence. NOMO-1 AML viability, 72 h. actives 7.5% (n = 37,000). AID 2330, 2010. inhibition, % (test concentration not listed); in the data active = inhibition above about 80%; inconclusive = no clear call, values can overlap the other calls
PD-1 reverse act = activators reversing PD-1 mediated T-cell inhibition, primary screen, luminescence, primary human CD4 T cells, PD-L1 beads; CellTiter-Glo 96 h; activation, % (no concentration beside the values); 29,000 tested, under 10 active; call rule not given here
Each line names hits and unclear results; the compound was inactive in the other large screens.

COc1ccc(CCN=Cc2ccc3c(c2)OCO3)cc1OC	none (no result: STK33 kin inh)
N#Cc1cc2c(OCC(O)CN3CCN(C(c4ccccc4)c4ccccc4)CC3)cccc2[nH]1 (stereo unspecified)	NOMO-1 viab 116.2 (no result: PD-1 reverse act)
C[C@@H]1CN([C@H](C)CO)C(=O)Cc2cc(NC(=O)Nc3ccc(C(F)(F)F)cc3)ccc2O[C@H]1CN(C)Cc1ccc(C(F)(F)F)cc1	NOMO-1 viab 94
N#C/C(=C(\O)c1ccc(C(=O)c2ccccc2)cc1)c1nc2ccccc2s1	none (no result: STK33 kin inh)
Cc1ccccc1-n1nnnc1C(c1ccccc1)N(C)Cc1cccc([N+](=O)[O-])c1 (stereo unspecified)	none (no result: PD-1 reverse act)
C[C@H]1CN([C@@H](C)CO)C(=O)c2cc(NC(=O)Nc3ccc(F)cc3)ccc2O[C@H]1CN(C)Cc1ccc(C(F)(F)F)cc1	none
O=C(c1ccccc1)c1ccc2nc(-c3cccc(NC(=O)C4CCCO4)c3)[nH]c2c1 (stereo unspecified)	NOMO-1 viab 100
COc1ccc(NC(=O)Nc2ccc3c(c2)C(=O)N([C@H](C)CO)C[C@@H](C)[C@@H](CN(C)Cc2ccc(C(F)(F)F)cc2)O3)cc1	none
C[C@@H]1CN([C@H](C)CO)C(=O)c2cccc(NC(=O)Nc3ccc4c(c3)OCO4)c2O[C@@H]1CN(C)Cc1ccncc1	none (no result: STK33 kin inh)
O[C@H]1[C@H]2c3cc4c(cc3CN3CCC(=C[C@@H]1O)[C@H]23)OCO4	NOMO-1 viab 142
C[C@@H]1O[C@@H](O[C@@H]2[C@@H](O)[C@H](O[C@@H]3[C@@H](O)[C@@H](O)[C@H](O[C@H]4[C@H](OC(=O)[C@]56CCC(C)(C)C[C@H]5C5=CCC7[C@@]8(C)C[C@H](O)[C@H](O[C@@H]9O[C@H](C(=O)O)[C@@H](O)[C@H](O)[C@H]9O)[C@@](C)(CO)C8[C@H](O)C[C@@]7(C)[C@]5(C)C[C@H]6O)O[C@@H](CO)[C@@H]4O)O[C@H]3C)OC[C@H]2O)[C@H](O)[C@H](O)[C@H]1O (stereo partly specified)	none (no result: NOMO-1 viab, PD-1 reverse act)
O=C(Nc1ccccc1[N+](=O)[O-])c1cccc(S(=O)(=O)N2CCOCC2)c1	none (no result: NOMO-1 viab, PD-1 reverse act)
C[C@@H]1CCCCO[C@@H](CN(C)Cc2ccncc2)[C@@H](C)CN([C@H](C)CO)C(=O)c2cc(NC(=O)Nc3ccc(C(F)(F)F)cc3)ccc2O1	none (no result: PD-1 reverse act)
CN1C(=O)C(O)(CC(=O)c2ccccn2)c2cc(Br)ccc21 (stereo unspecified)	NOMO-1 viab 117
C[C@H](CO)N1C[C@H](C)[C@@H](CN(C)C(=O)Nc2cccc3ccccc23)Oc2c(NC(=O)Nc3ccc(C(F)(F)F)cc3)cccc2C1=O	NOMO-1 viab 117 (no result: STK33 kin inh)
C[C@H](CO)N1C[C@H](C)[C@@H](CN(C)Cc2ccc(Cl)c(Cl)c2)Oc2c(NC(=O)Nc3ccc(F)cc3)cccc2C1=O	NOMO-1 viab 99 (no result: STK33 kin inh)
COc1ccc(S(=O)(=O)N(C)C[C@H]2Oc3c(NC(=O)Nc4ccc(C(F)(F)F)cc4)cccc3C(=O)N([C@@H](C)CO)C[C@H]2C)cc1	NOMO-1 viab 121 (no result: STK33 kin inh)
COc1ccc(OC)c(NC(=O)c2ccc(CSc3ncnc4nc[nH]c34)cc2)c1	none (no result: STK33 kin inh)
COc1ccc(S(=O)(=O)Nc2ccc3c(c2)C(=O)N([C@@H](C)CO)C[C@@H](C)[C@@H](CN(C)Cc2ccc(-c4ccccc4)cc2)O3)cc1	NOMO-1 viab 91
FC(F)(F)c1nnc(Nc2cccnc2)s1	none (no result: STK33 kin inh)
COc1ccc(S(=O)(=O)Nc2ccc3c(c2)C(=O)N([C@@H](C)CO)C[C@H](C)[C@@H](CN(C)Cc2ccc(Oc4ccccc4)cc2)O3)cc1	none
O=S(=O)(NCC1CCN(Cc2cccc(OCCO)c2)CC1)c1ccc(Cl)c(Cl)c1	none (no result: NOMO-1 viab, PD-1 reverse act)
C[C@H]1CN([C@@H](C)CO)C(=O)Cc2cc(NC(=O)Nc3ccc(F)cc3)ccc2O[C@H]1CN(C)Cc1ccc(-c2ccccc2)cc1	NOMO-1 viab 110
COc1ccc(NC(=O)Nc2cccc3c2O[C@H](CN(C)Cc2ccc(C(=O)Nc4ccccc4N)cc2)[C@H](C)CN([C@H](C)CO)C3=O)cc1	NOMO-1 viab 140 (no result: STK33 kin inh)
CCc1ccc2c(c1)=C(c1[nH]c(=S)[nH]c1O)C(=O)N=2	none (no result: STK33 kin inh)
NC(=Nc1ccccc1)NC(=O)c1nc(Cl)c(N)nc1N	NOMO-1 viab 119.4 (no result: PD-1 reverse act)
C[C@H](CO)N1C[C@H](C)[C@@H](CN(C)Cc2ccc(Cl)c(Cl)c2)Oc2c(NC(=O)c3ccc(-c4nccs4)cc3)cccc2C1=O	NOMO-1 viab 116 (no result: STK33 kin inh)
O=C1c2ccccc2C(=O)N1CCC12CC3CC(CC(C3)C1)C2	none (no result: STK33 kin inh)
COc1ccccc1CCNC(=O)c1ccoc1C	none
O=c1c(O)c(-c2ccc(O)cc2)oc2cc(O)cc(O)c12	STK33 kin inh 33.5 (no result: PD-1 reverse act)
CCn1c(SCC(=O)Nc2ccc(C)c(C)c2)nnc1-c1ccncc1	none
CC1(C)CC(=O)C=C(Sc2nc3cc(Cl)ccc3s2)C1	NOMO-1 viab 120
COC(=O)COc1cccc(NC(=O)c2cc(OC)cc(OC)c2)c1	NOMO-1 viab 109
C/C(=C/COc1c(OC2OC(CO)C(O)C(O)C2O)ccc2ccc(=O)oc12)CO (stereo unspecified)	none
C[C@@H]1CN([C@@H](C)CO)C(=O)c2cc(NC(=O)Nc3ccccc3)ccc2O[C@@H]1CN(C)Cc1ccc(C(=O)Nc2ccccc2N)cc1	NOMO-1 viab 110.9 (no result: STK33 kin inh)
C[C@@H]1CCCCO[C@H](CN(C)Cc2ccccc2)[C@@H](C)CN([C@H](C)CO)C(=O)c2cc(NC(=O)c3ccccc3)ccc2O1	none (no result: PD-1 reverse act)
Cc1c(NC(=O)CN(c2ccc3c(c2)OCCO3)S(C)(=O)=O)c(=O)n(-c2ccccc2)n1C	none
CC(Sc1nc2ccccc2c(=O)[nH]1)C(=O)Nc1cccc(Cl)c1 (stereo unspecified)	none
CSc1sc(C(=O)NN)cc1-c1nc(C)cs1	none (no result: STK33 kin inh)
Cc1cc(=O)[nH]c(SCCCOc2cccc(Br)c2)n1	none
Cc1cccc(NC(=O)CNS(=O)(=O)c2ccc(Br)cc2)c1C	none
CC(C)(C)c1ccc(C(O)CCCN2CCC(C(O)(c3ccccc3)c3ccccc3)CC2)cc1 (stereo unspecified)	NOMO-1 viab 142
COc1ccc(-c2[nH]nc(SC)c2C#N)cc1	none (no result: STK33 kin inh)
CCOc1ccc2nc(Nc3nc(C)cc(=O)[nH]3)nc(C)c2c1	none
C[C@@H]1CN([C@@H](C)CO)C(=O)Cc2cc(NC(=O)Nc3ccccc3)ccc2O[C@@H]1CN(C)S(=O)(=O)c1ccc(Cl)cc1	none
C[C@@H]1C[C@H]2OCC3=CCC[C@H]([C@]1(CC(O)c1ccoc1)C(=O)O)[C@]32CO (stereo partly specified)	NOMO-1 viab 120
C[C@@H]1O[C@@H](O[C@@H]2[C@@H](O)[C@H](O)[C@@H](CO)O[C@H]2c2c(O)cc(O)c3c(=O)cc(-c4ccc(O)cc4)oc23)[C@H](O)[C@H](O)[C@H]1O	none (no result: NOMO-1 viab, PD-1 reverse act)
O=C(CCSc1nc2ccccc2s1)N1CCOCC1	none (no result: PD-1 reverse act)
C[C@@H]1CN([C@H](C)CO)C(=O)c2cc(NC(=O)Cc3ccccc3)ccc2O[C@H]1CN(C)Cc1ccncc1	none
Cc1ccc(SCc2cc(=O)[nH]c(SCC(=O)n3c4ccccc4c4ccccc43)n2)cc1	none (no result: STK33 kin inh)
O=C(CN1C(=O)c2ccccc2S1(=O)=O)NCC1CCCO1 (stereo unspecified)	none (no result: PD-1 reverse act)
C[C@@H]1CN([C@H](C)CO)C(=O)c2cccc(NC(=O)Nc3ccccc3)c2O[C@H]1CN(C)Cc1ccc(Oc2ccccc2)cc1	none (no result: STK33 kin inh)
N#CCC(=O)NC(=O)NC12CC3CC(CC(C3)C1)C2	none (no result: STK33 kin inh)
COc1ccc(OC)c(NC(=O)CSc2nc3ccccc3n2C2CCCCC2)c1	none (no result: PD-1 reverse act)
O=C(CSc1nc(O)cc(=O)n1-c1ccccc1)Nc1cccc2ccccc12	none (no result: NOMO-1 viab, PD-1 reverse act)
C[C@@H]1CN([C@H](C)CO)C(=O)c2cc(NC(=O)Nc3ccc4c(c3)OCO4)ccc2O[C@@H]1CN(C)S(=O)(=O)c1ccc(F)cc1	NOMO-1 viab 95 (no result: STK33 kin inh)
CCOC(=O)COc1c(C#N)sc2c1c(=O)n(-c1ccccc1)c(=S)n2-c1ccccc1	NOMO-1 viab 112 (no result: STK33 kin inh)
Cc1cc(O)cc2oc3cc(O)cc(O)c3c(=O)c12	none (no result: NOMO-1 viab, PD-1 reverse act)
